PubChem BioAssay (NCI)
Compounds without any hit were thinned out: in the full panel of roughly 83,000, 20% have a hit.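 Single-dose data. Exposure time 48 hours. Values below 10 considered active.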 A number with no mark means an inactive call. The source made the active and inactive calls.

Experiments:
Experiment in all cases: NCI-60 one-dose screen, 48 h (100 = growth as untreated, 0 = no growth, -100 = all killed)
Conditions in all cases: 10 µM
K-562 leukemia = system: K-562 leukemia
MALME-3M melanoma = system: MALME-3M melanoma
MDA-MB-231 breast = system: MDA-MB-231 breast
RXF 393 renal = system: RXF 393 renal
SF-268 CNS = system: SF-268 CNS
SF-295 CNS = system: SF-295 CNS
SF-539 CNS = system: SF-539 CNS
UACC-257 melanoma = system: UACC-257 melanoma
M14 melanoma = system: M14 melanoma
HCT-15 colon = system: HCT-15 colon

SMILES | growth (K-562 leukemia) | growth (MALME-3M melanoma) | growth (MDA-MB-231 breast) | growth (RXF 393 renal) | growth (SF-268 CNS) [%] | growth (SF-295 CNS) | growth (SF-539 CNS) | growth (UACC-257 melanoma) | growth (M14 melanoma) | growth (HCT-15 colon)
Nc1ccc2c(c1)Cc1cc(N)c(Br)cc1-2 | 99.7% | 104% | 116% | 111% | 109 | 76.8% | 83.1% | 109% | 102% | 97.3%
c1ccc([C@H]2CN3CCSC3=N2)cc1 | 91.8% | 92.3% | 101% | 101% | 111 | 91.3% | 87.8% | 104% | 85.8% | 108%
O=[N+]([O-])c1ccc(Oc2cc(Cl)c(Cl)cc2Cl)c(C(F)(F)F)c1 | 93.8% | 107% | 96.4% | 96.4% | 101 | 91.7% | 95.3% | 100% | 101% | 92.2%
CC1(C)Cc2c(sc3ncn4nc(-c5ccc(O)cc5)nc4c23)CO1 | 76.8% | 68.2% | 70.5% | 66.3% | 64.1 | 76.2% | 75.1% | 89.7% | 86.6% | 75.1%
CCOC(=O)C1CCc2c(ccc3ccccc23)N1CCC#N (stereo not given) | 55.5% | 80.2% | 91.5% | 89% | 113 | 88% | 110% | 104% | 93.3% | 91.9%
O=C(Nc1cccc(-n2cc(-c3ccncc3)c(-c3cc(O)cc(Cl)c3)n2)c1)Nc1ccc(Cl)c(C(F)(F)F)c1 | 5.24% (active) | -24.9% (active) | -47.3% (active) | -49.5% (active) | 42.1 | 14.3% | 32.6% | -40% (active) | -16.8% (active) | 5.79% (active)
COc1ccc2c(c1)nc(N)c1c3cccnc3cn21 | 18.4% | 66.3% | 22.4% | 34.8% | 34.4 | -16.6% (active) | 10.2% | 67.1% | 9.28% (active) | 19.5%
CN(C)CCN1C(=O)c2cccc3c(-c4ccc5ncn(C6CCCCC6)c5c4)ccc(c23)C1=O | 6.76% (active) | 30.8% | 33.6% | 26.3% | 35.8 | 23.1% | 31.9% | 23.1% | 30.2% | 12.5%
COc1ccc(S(=O)(=O)NCCCNc2nccc(-c3c(-c4ccc(F)cc4)nc4sccn34)n2)cc1 | 17.6% | 57.7% | 75.4% | 68.1% | 50.6 | 45.7% | 93.7% | 67.7% | 57.3% | 57.2%
COc1ccc(-c2nn(-c3cccc(NC(=O)c4ccc5c(c4)OCCO5)c3)cc2-c2ccncc2)cc1Cl | 18.4% | 4.38% (active) | 27.2% | 0.93% (active) | 34.8 | -26% (active) | -20.7% (active) | 34.9% | 13.5% | 32.8%
COc1ccc(-c2nn(-c3cccc(NC(=O)Nc4ccccc4)c3)cc2-c2ccncc2)cc1Cl | 10.4% | 17.9% | -9.47% (active) | -59.3% (active) | 27.9 | -7.17% (active) | -59.1% (active) | -32.9% (active) | 9.94% (active) | 16.6%
CSc1nn(-c2ccccc2)c2ncnc(Oc3ccc(C)cc3)c12 | 88.9% | 91.6% | 66.9% | 68.9% | 90.7 | 93.1% | 94.5% | 93% | 90.5% | 93.5%
CCOC(=O)C(NC(=O)C(Cl)Cl)C(O)c1ccccc1 (stereo not given) | 87.5% | 108% | 98.3% | 78.7% | 99.3 | 76.1% | 99.5% | 105% | 92.6% | 117%
O=C(N/N=C/c1ccccc1)C(Oc1ccccc1)c1ccccc1 (stereo not given) | 79% | 71.8% | 102% | 100% | 97.1 | 93.7% | 93.7% | 96.7% | 95.6% | 91.9%
